Results filed as inconclusive are left out. Active and inactive are the calls of the source. How the source made its calls, unless noted: active means hit-call score of the fitted dose curve at least 0.9, where 1 is the maximum; inconclusive means response in the unintended direction; inactive means score below 0.9.
What was measured:
[1] = read-out: Thyroid Hormone Responsive (THRSP), THRSP (gene 7069); test: LTEA_HepaRG_THRSP: Life Technologies and Expression Analysis (LTEA) Assay for Thyroid Hormone Responsive (THRSP) using HepaRG (AID 2283536; active means hit-call score of the fitted dose curve at least 0.9, where 1 is the maximum; inactive means score below 0.9); settings: mRNA level, 48 h; actives raise or lower the signal
How it was run: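 mRNA induction or loss relative to 0.5% DMSO vehicle was fitted bidirectionally across an eight-point curve whose highest exposure was 100 uM. Human HepaRG liver cells received chemicals in duplicate over 48 h before RNA extraction.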

[2] = read-out: Cellular tumor antigen p53 (Homo sapiens) (UniProt P04637); test: LTEA_HepaRG_TP53: Life Technologies and Expression Analysis (LTEA) Assay for Tumor Protein P53 (TP53) using HepaRG (AID 2283537; active means hit-call score of the fitted dose curve at least 0.9, where 1 is the maximum; inactive means score below 0.9); settings: mRNA level, 48 h; actives raise or lower the signal
How it was run: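 HepaRG, 48 h exposure, top 100 uM, half-log 8-point, 0.5% DMSO vehicle, duplicates. Read: TP53 mRNA by TaqMan qRT-PCR, normalised to ACTB/GAPDH/POLR2A; bidirectional fit vs DMSO.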

[3] = read-out: UDP glucuronosyltransferase (UGT1A1), UGT1A1 (gene 54658); test: LTEA_HepaRG_UGT1A1: Life Technologies and Expression Analysis (LTEA) Assay for UDP glucuronosyltransferase (UGT1A1) using HepaRG (AID 2283538; active means hit-call score of the fitted dose curve at least 0.9, where 1 is the maximum; inactive means score below 0.9); settings: mRNA level, 48 h; actives raise or lower the signal
How it was run: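 Readout is UGT1A1 transcript level by qRT-PCR, normalized to three housekeeping genes, after 48 h chemical treatment of HepaRG cells. Concentrations ran from 100 uM down in half-log steps with 0.5% DMSO, and gain or loss relative to DMSO was fitted.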

[4] = read-out: UDP glucuronosyltransferase (UGT1A6), UGT1A6 (gene 54578); test: LTEA_HepaRG_UGT1A6: Life Technologies and Expression Analysis (LTEA) Assay for UDP glucuronosyltransferase (UGT1A6) using HepaRG (AID 2283539; active means hit-call score of the fitted dose curve at least 0.9, where 1 is the maximum; inactive means score below 0.9); settings: mRNA level, 48 h; actives raise or lower the signal
How it was run: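 HepaRG, 48 h post-plating switch to serum-free induction medium; chemical 48 h, 100 uM top, half-log x8, duplicate, 0.5% DMSO. Phenobarbital 1mM induction control. UGT1A6 mRNA by TaqMan qRT-PCR; gain/loss fit vs DMSO.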

[5] = read-out: X-box binding protein 1 (XBP1), XBP1 (gene 7494); test: LTEA_HepaRG_XBP1: Life Technologies and Expression Analysis (LTEA) Assay for X-box binding protein 1 (XBP1) using HepaRG (AID 2283540; active means hit-call score of the fitted dose curve at least 0.9, where 1 is the maximum; inactive means score below 0.9); settings: mRNA level, 48 h; actives raise or lower the signal
How it was run: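 Transcript levels of XBP1, measured by qRT-PCR and normalised to three housekeeping genes, were fitted bidirectionally relative to 0.5% DMSO controls. Human HepaRG cells received eight-point half-log dilutions from 100 uM for 48 h.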

[6] = LTEA_HepaRG_LDH_cytotoxicity: Cytotoxicity Assessment in the Life Technologies and Expression Analysis (LTEA) Assay (AID 2283563)
How it was run: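 Cells were thawed and plated for 48 h. Medium was then replaced with serum-free induction medium. Chemicals (8 half-log points, maximum 100 uM, 0.5% DMSO) were added in duplicate for 48 h, after which spent medium was assayed for LDH.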

[7] = target: Cellular tumor antigen p53 (Homo sapiens) (UniProt P04637); test: TOX21_p53_BLA_p2_ratio: Tox21 HCT-116 p53 Agonism Beta-lactamase Assay, Ratio, Phase 2 (AID 2283592)
Sequence of Cellular tumor antigen p53 (Homo sapiens) (P04637 whole entry, looked up): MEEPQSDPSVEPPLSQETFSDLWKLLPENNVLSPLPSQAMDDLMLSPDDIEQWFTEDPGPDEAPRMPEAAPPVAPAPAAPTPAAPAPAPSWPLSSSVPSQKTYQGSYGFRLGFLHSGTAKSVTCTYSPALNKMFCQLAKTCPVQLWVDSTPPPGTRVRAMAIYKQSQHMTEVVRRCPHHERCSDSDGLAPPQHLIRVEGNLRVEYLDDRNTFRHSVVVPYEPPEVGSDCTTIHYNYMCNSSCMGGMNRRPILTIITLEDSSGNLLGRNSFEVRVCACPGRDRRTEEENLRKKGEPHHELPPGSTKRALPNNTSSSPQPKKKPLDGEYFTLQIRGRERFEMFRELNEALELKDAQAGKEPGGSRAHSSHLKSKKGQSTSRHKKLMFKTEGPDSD
How it was run: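 HCT116 p53-bla; 4000 cells/well; 5 h pre-incubation; cpd in DMSO, 217-fold dilution; 16 h 37C/5% CO2; CCF4-AM 2 h RT; Ex 405, Em 460/530 ratio; DMSO = baseline; positive fitting direction.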

[8] = TOX21_p53_BLA_p3_viability: Viability Assessment in the Tox21 HCT-116 p53 Agonism Beta-lactamase Assay, Phase 3 (AID 2283593);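 further: cells exposed to compound for 16 h before reading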
How it was run: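 Cellular ATP was quantified by CellTiter-Glo luminescence, read after 30 min at room temperature. Beforehand, HCT116 cells (4000/well) received compound 5 h post-seeding, 217-fold diluted from DMSO, then incubated 16 h at 37C.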

[9] = target: Cellular tumor antigen p53 (Homo sapiens) (UniProt P04637); test: TOX21_p53_BLA_p3_ratio: Tox21 HCT-116 p53 Agonism Beta-lactamase Assay, Ratio, Phase 3 (AID 2283596)
How it was run: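 HCT116 p53-bla cells (4000/well) given compound in DMSO (217-fold dilution) after 5 h, incubated 16 h at 37C. CCF4-AM substrate 2 h at room temperature; 460/530 nm emission ratio, gain fitted against DMSO.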

[10] = target: Cellular tumor antigen p53 (Homo sapiens) (UniProt P04637); test: TOX21_p53_BLA_p5_ratio: Tox21 HCT-116 p53 Agonism Beta-lactamase Assay, Ratio, Phase 5 (AID 2283599)
How it was run: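 Beta-lactamase reporter ratio (blue 460 nm over green 530 nm, 405 nm excitation) after 2 h CCF4-AM loading, in HCT-116 cells exposed 16 h at 37 C to compounds pinned at 217-fold dilution. Increases relative to DMSO baseline scored.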

[11] = Tanguay_ZF_120hpf_MORT_legacy: (Legacy) Oregon State University Tanguay Lab 120 Hour Post-fertilization zebrafish Assay for Mortality (AID 2283633)
How it was run: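 5D WT zebrafish, chorion removed 4 hpf; 1 embryo/well from 6 hpf; static exposure to 120 hpf, 28C, dark, sealed. Final DMSO 0.64%. Readout: binary mortality, brightfield, 24 + 120 hpf; DMSO as negative control.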

[12] = Tanguay_ZF_120hpf_YSE_legacy: (Legacy) Oregon State University Tanguay Lab 120 Hour Post-fertilization zebrafish Assay for Yolk Sac Edema (AID 2283634)
How it was run: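 Dechorionate (pronase, 4 hpf) → place one 6 hpf embryo per well → static compound exposure, sealed and foil-covered, 28C, to 120 hpf → record yolk sac edema as present or absent. Final DMSO 0.64%.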

[13] = Tanguay_ZF_120hpf_AXIS_legacy: (Legacy) Oregon State University Tanguay Lab 120 Hour Post-fertilization zebrafish Assay for Body Axis Malformation (AID 2283635)
How it was run: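 Chorion is removed with pronase at 4 hpf, then single 6 hpf embryos are dosed (final DMSO 0.64%) and held statically at 28C in sealed, foil-covered plates. At 120 hpf body axis malformation is recorded as present or absent.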

[14] = Tanguay_ZF_120hpf_EYE_legacy: (Legacy) Oregon State University Tanguay Lab 120 Hour Post-fertilization zebrafish Assay for Eye Malformation (AID 2283636)
How it was run: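 Read-out is binary presence or absence of eye malformation, scored by brightfield microscopy at 120 hpf. Single larvae were exposed from 6 hpf in embryo medium containing 0.64% DMSO, with DMSO as baseline.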

[15] = Tanguay_ZF_120hpf_SNOU_legacy: (Legacy) Oregon State University Tanguay Lab 120 Hour Post-fertilization zebrafish Assay for Snout Malformation (AID 2283637)
How it was run: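 Snout malformation read as a yes/no call on brightfield images of 120 hpf larvae (Tropical 5D strain). Static exposure began at 6 hpf on dechorionated embryos in 0.64% DMSO, with gain of signal analysed versus DMSO controls.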

[16] = TOX21_p53_BLA_p4_viability: Viability Assessment in the Tox21 HCT-116 p53 Agonism Beta-lactamase Assay, Phase 4 (AID 2283597);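 further: hits lower the luminescence signal meaning cytotoxicity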
How it was run: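 Cells plated, 5 h pre-incubation; DMSO compounds pinned (217-fold dilution); 16 h, 37C/5% CO2; CCF4-AM 2 h RT; CellTiter-Glo 30 min RT; luminescence read.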

[17] = TOX21_p53_BLA_p5_viability: Viability Assessment in the Tox21 HCT-116 p53 Agonism Beta-lactamase Assay, Phase 5 (AID 2283600)
How it was run: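 4000 cells/well; 5 h pre-incubation; DMSO compounds pin-transferred, 217-fold dilution; 16 h, 37C/5% CO2; CCF4-AM 2 h RT; CellTiter-Glo 30 min RT; luminescence.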

[18] = target: Cellular tumor antigen p53 (Homo sapiens) (UniProt P04637); test: TOX21_p53_BLA_p4_ratio: Tox21 HCT-116 p53 Agonism Beta-lactamase Assay, Ratio, Phase 4 (AID 2283601)
How it was run: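 Signal is the blue/green (460nm/530nm) ratio of cleaved versus uncleaved CCF4-AM substrate, read after 2 h substrate loading. Cells were HCT116 carrying the p53-responsive beta-lactamase reporter, dosed 16 h at 37C, 5% CO2; CellTiter-Glo measured in parallel.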

Measured: AC50

CNc1cnn(-c2cccc(C(F)(F)F)c2)c(=O)c1Cl
active: [3] 16.1 µM
not listed: [16] | [17] | [18]
inactive: all other assays above

CC1=NNC(=O)N(/N=C/c2cccnc2)C1
active: [1] 12.9 µM
not listed: [8] | [10]
inactive: all other assays above

CCCOc1nn(C(=O)NS(=O)(=O)c2ccccc2C(=O)OC)c(=O)n1C
not listed: [7] | [8] | [9] | [13] | [16] | [17]
inactive: all other assays above
